High-throughput results from PubChem.
CYP2C9 inh = blockers of cytochrome P450 2C9 activity – biochemical, luminescence, ADME assay, primary screen. P11712. CYP2C9 Supersomes, luciferin-H conversion. inhibition, % at 5 µM. 96,000 compounds, 20% hits;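 active = blocking of liver enzyme CYP2C9 beyond about 50% at 5 µM, limit read from the data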
DAT uptake mod = changed hDAT dopamine uptake under cocaine IC80, either direction, primary screen, cocaine antagonist project, cell-based, LLC-PK1 hDAT, [14C]-dopamine uptake, MLSMR. Sodium-dependent dopamine transporter (Homo sapiens), Q01959. B-score at 10 µM. LLC-PK1 hDAT cells, [14C]-dopamine uptake with cocaine IC80; actives deviate in either direction. 110,000 compounds, 1.3% hits;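 active = Z score or B-score, a plate-position-corrected score, falls beyond the plate's 99.7% confidence bounds, in either direction; inactive = both scores lie inside the 99.7% bounds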;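 note: scored against the spread of the other compound wells on the same plate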
CYP2C19 act = human CYP2C19 activators, primary screen, biochemical, luminescence. recombinant CYP2C19, luciferin-H EGE luminescence; hits give high values; 0 = fully inhibited enzyme, 1 = untreated enzyme. activation factor at 5 µM. 96,000 tested, under 10 active. AID 1025, 2008;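 active = activation factor of at least 2 at 5 µM in the primary screen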;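 note: 0 = wells with 2.5 mM tranylcypromine and 1 = vehicle-only wells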
CYP2C19 inhib = blockers of cytochrome P450 2C19 activity – biochemical, luminescence, ADME assay, primary screen; P33261; CYP2C19 Supersomes, luciferin-H EGE luminescence, 30 min; inhibition, % at 5 µM; 96,000 compounds, 21% hits; AID 778, 2007;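 active = CYP2C19 inhibition above a set limit at 5 µM in the primary screen, cut at about 50% in these data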;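 note: plate controls were negative control wells for no effect and 2.5 mM tranylcypromine positive control for full effect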
CYP2C9 activ = human CYP2C9 activators, primary screen, biochemical, luminescence. Cytochrome P450 2C9 (Homo sapiens), P11712. recombinant CYP2C9, luciferin-H conversion; hits give high values; factor 1 = untreated enzyme, 0 = blocked. activation factor at 5 µM. 96,000 compounds, 1.4% hits;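 active = activation factor of 2 or more for CYP2C9 at a 5 µM dose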;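 note: 0 = sulfaphenazole-blocked wells and 1 = vehicle-only wells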
D1 mod = D1 CRE-luciferase signal change, two-sided – cell-based, HEK293 D1, dopamine EC30, D1 allosteric modulator project, primary screen; 58,000 compounds, 5.9% hits; B-score at 10 µM; D(1A) dopamine receptor (Homo sapiens), P21728; AID 641, 2007; dopamine EC30 potentiation; actives deviate in either direction;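 active = luminescence count or its row- and column-corrected plate score outside the 99.7% band of the plate's sample wells, on either side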
Target sequence (P21728 whole entry, looked up): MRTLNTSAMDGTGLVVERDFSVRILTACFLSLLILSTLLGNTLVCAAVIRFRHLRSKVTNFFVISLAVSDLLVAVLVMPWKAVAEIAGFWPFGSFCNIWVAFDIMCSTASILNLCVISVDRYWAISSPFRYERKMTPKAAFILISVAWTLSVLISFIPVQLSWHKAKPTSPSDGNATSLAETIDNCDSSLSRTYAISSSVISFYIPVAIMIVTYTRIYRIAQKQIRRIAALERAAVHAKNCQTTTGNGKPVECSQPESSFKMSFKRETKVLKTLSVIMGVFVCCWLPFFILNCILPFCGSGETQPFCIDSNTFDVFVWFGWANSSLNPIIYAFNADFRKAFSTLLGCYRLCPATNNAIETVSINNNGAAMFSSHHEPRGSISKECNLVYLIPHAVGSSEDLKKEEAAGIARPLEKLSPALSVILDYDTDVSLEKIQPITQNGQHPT
* = called active by the depositor; . = no result given. The list is not random: actives were taken first. Their share in the collection is about 28%.

SMILES	CYP2C9 inh	DAT uptake mod	CYP2C19 act	CYP2C19 inhib	CYP2C9 activ	D1 mod
CCC(Sc1nc(-c2ccccc2)c(C#N)c(=O)[nH]1)C(=O)Nc1nnc(C)s1 (stereo not given)	67*	-0.45	0.9	11	0.3	.
COc1ccc(OC)c(C(=O)CSc2nc3ncccc3[nH]2)c1	90*	-0.3	0.2	79*	0.1	0.52
Cc1ccc(-n2c(N)c(C(=O)N3CCCCC3)sc2=S)cc1	26	1.7	0.3	67*	0.7	0.33
O=C(NCCCN1CCOCC1)[C@@H]1CSC2c3ccccc3C(=O)N21 (stereo not given in full)	-18	-0.18	1.1	-6	1.2	-0.077
COc1cc(-c2nn3c(-c4cccnc4)nnc3s2)cc(OC)c1OC	40	1.2	0.3	66*	0.6	-0.96
Nc1nc(-c2c[nH]c3ccccc23)cs1	31	-0.082	0.6	42	0.7	-0.7
N#Cc1c(NC(=O)CSc2nnc(-c3ccco3)n2-c2ccccc2)sc2c1CCC2	30	0.73	0.9	9	0.7	.
Cc1cc(NC(=O)C2CC=CCC2C(=O)O)no1 (stereo not given)	-24	-0.37	1.2	-24	1.2	0.3
O=C(CSc1n[nH]c(-c2ccccc2O)n1)N1CCCc2ccccc21	86*	-0.3	0.2	82*	0.1	-1
COCCCNC(=O)C(C#N)c1nc2ccccc2nc1N1CCN(Cc2ccccc2)CC1 (stereo not given)	93*	2.4	0.1	92*	0.1	.
Cc1cc(C)n(C2=NS(=O)(=O)c3ccccc32)n1	-17	-1.8	1.1	-6	1.2	-0.084
CCC1(N(C(C)=O)c2ccc(OC)cc2)C(=O)c2ccccc2C1=O	-18	-0.79	0.9	6	1.2	0.26
CC1=C(C(=O)OC(C)(C)C)C(c2ccco2)C(C#N)=C(N)O1 (stereo not given)	52*	0.6	0.1	93*	0.5	1
COc1cc(C2C3=C(Nc4ncnn42)c2ccccc2CC3)cc(OC)c1OC (stereo not given)	66*	-1.6	0.3	66*	0.3	-0.24
c1ccc(Nc2nc(N3CCOCC3)nc(N3CCOCC3)n2)cc1	35	-0.18	0.6	40	0.6	2.4
Cc1cc(NC(=O)CCSc2nc(-c3ccco3)cc(C(F)(F)F)n2)n(-c2ccccc2)n1	.	0.19	.	.	.	.
CC(=O)Nc1cc(-c2nn(CC(=O)N3CCCCC3)c(=O)c3ccccc23)ccc1N1CCOCC1	12	0.65	1	-3	0.9	1
Cc1ccc(CN(C)C(=O)C2CCCN2C(=O)c2cccs2)o1 (stereo not given)	14	-0.5	0.4	57*	0.9	.
CCOC(=O)C1CCCN(Cc2ccc(OCC)cc2)C1 (stereo not given)	-5	0.086	0.2	76*	1	.
Cc1ccc(CSc2nc3c(c(=O)[nH]2)CCC3)cc1	56*	-1.1	0.9	12	0.4	0.7
COc1ccc(-c2cccc(C3CC=CC4C3C(=O)N(Cc3ccccc3)C4c3ccc(OC)c(Cl)c3)c2)cc1 (stereo not given)	.	-0.5	.	.	.	.
Cc1ccc(S(=O)(=O)N2CCC(=O)N(C(COCc3cccc(C(F)(F)F)c3)C(C)C)CC2)cc1 (stereo not given)	.	-0.46	.	.	.	.
COc1ccc(OCCn2c(C)c(/C=N/n3cnnc3)c3ccccc32)cc1	75*	-0.15	0.2	76*	0.3	.
CCOC(=O)C(C)Sc1nnc(-c2ccccc2O)n1Cc1ccccc1 (stereo not given)	31	-0.25	0.7	31	0.7	-0.095
Nc1nc(-c2ccco2)c(-c2ccco2)s1	77*	-0.082	0.2	78*	0.2	0.00025
SMILES	CYP2C9 inh	DAT uptake mod	CYP2C19 act	CYP2C19 inhib	CYP2C9 activ	D1 mod
CCc1ccccc1NC1=NCC(=O)N1C1CCCCC1	53*	-1.6	0.4	56*	0.5	.
CCC1(CC)C(=O)NC(=O)NC1=NCCc1c[nH]c2ccccc12	21	-0.12	0.7	34	0.8	-2.2
CCCCN(CCCC)CC(O)CN1C(=O)NC(C)(C)C1=O (stereo not given)	-23	0.27	1.2	-21	1.2	.
COc1cccc(NC(=S)NNC(=O)c2ccccc2OC(F)F)c1	64*	-0.048	0.7	29	0.4	.
Nc1ccccc1-c1nnc(SCc2ccccc2F)[nH]c1=O	39	1.1	1	1	0.6	.
O=C1CC(N2CCC(c3nc4ccccc4s3)CC2)C(=O)N1 (stereo not given)	-16	1.1	1.1	-14	1.2	-0.29
CCN(CC)C(=S)Sc1c(-c2ccccc2)c2cc(Cl)ccc2[nH]c1=O	8	0.63	1.2	-16	0.9	.
Cc1cc(C)n(-c2cc(C)c(C)cc2Br)n1	-9	0.59	0.7	26	1.1	0.43
c1ccc(C[n+]2csc3ccccc32)cc1	55*	0.33	0.6	41	0.4	.
COc1ccccc1N(CN1CCCC1=O)C(=O)c1c(F)cccc1F	76*	0.43	0.7	28	0.2	0.015
COCCNC(=O)c1onc(CSc2cc(C)cc(C)c2)c1C(=O)NCCOC	.	1.1	.	.	.	.
CCOC(=O)c1ccc(-n2c(=S)sc3c(=O)[nH]c(C)nc32)cc1	-14	-1.3	0.9	6	1.1	.
COc1ccc(-c2nn3c(-c4cccc(C)c4)nnc3s2)cc1OC	.	-0.26	.	.	.	17*
CC(=O)NCCc1ccc(S(=O)(=O)NCc2ccc3c(c2)OCO3)cc1	47	-1.6	0.4	61*	0.5	-0.4
CC(C)CNC(=O)c1ccccc1Oc1ccccc1	40	0.86	0.2	75*	0.6	.
CCOC(=O)CSc1nnc2n(C3CCCCC3)c(=O)c3c4c(sc3n12)CCCC4	63*	0.11	0.5	54*	0.4	.
CCCCn1c(N)c(Sc2ccc(Cl)cc2)c(=O)[nH]c1=O	17	-0.088	0.6	42	0.8	.
C#CCOCCOCCOCCNc1nc(N2CCN(C(=O)Cn3cc(CCCN=C(N)N)nn3)CC2)nc(N2CCN(C(=O)[C@H](C(C)C)n3cc(CCO)nn3)CC2)n1	.	-0.5	.	.	.	.
O=c1c(-c2nnc(SCc3ccc(Cl)c(Cl)c3)o2)cccn1Cc1ccccc1	56*	2	0.2	84*	0.4	.
CCOC(=O)Cc1csc(NC(=O)COc2ccc(N(C)S(=O)(=O)c3ccc(C)cc3)cc2)n1	92*	0.065	0.1	92*	0.1	.
Cc1cc(Nc2ccc(C)c(C)c2)n2nc(C)nc2n1	52*	-0.61	0.7	25	0.5	.
